Paper PMC4336329 (PLoS ONE, 2015)
Hit rate of the full screen: of about 310,000 compounds, about 14,000 (4.5%) showed an effect of 50% or more. Effects have a minus sign here. The entries come from a sample that favours strong results as a whole.

These compounds were tested against human ether-à-go-go-related gene (hERG) potassium channel (human, UniProt Q12809) (assay: primary screen, population patch clamp on CHO cells stably expressing hERG; higher = less effect of the substance).
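Also: peak tail current of the secondary pulse compared with the same well before compound.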

Chain of human ether-à-go-go-related gene (hERG) potassium channel (Q12809 whole entry, looked up): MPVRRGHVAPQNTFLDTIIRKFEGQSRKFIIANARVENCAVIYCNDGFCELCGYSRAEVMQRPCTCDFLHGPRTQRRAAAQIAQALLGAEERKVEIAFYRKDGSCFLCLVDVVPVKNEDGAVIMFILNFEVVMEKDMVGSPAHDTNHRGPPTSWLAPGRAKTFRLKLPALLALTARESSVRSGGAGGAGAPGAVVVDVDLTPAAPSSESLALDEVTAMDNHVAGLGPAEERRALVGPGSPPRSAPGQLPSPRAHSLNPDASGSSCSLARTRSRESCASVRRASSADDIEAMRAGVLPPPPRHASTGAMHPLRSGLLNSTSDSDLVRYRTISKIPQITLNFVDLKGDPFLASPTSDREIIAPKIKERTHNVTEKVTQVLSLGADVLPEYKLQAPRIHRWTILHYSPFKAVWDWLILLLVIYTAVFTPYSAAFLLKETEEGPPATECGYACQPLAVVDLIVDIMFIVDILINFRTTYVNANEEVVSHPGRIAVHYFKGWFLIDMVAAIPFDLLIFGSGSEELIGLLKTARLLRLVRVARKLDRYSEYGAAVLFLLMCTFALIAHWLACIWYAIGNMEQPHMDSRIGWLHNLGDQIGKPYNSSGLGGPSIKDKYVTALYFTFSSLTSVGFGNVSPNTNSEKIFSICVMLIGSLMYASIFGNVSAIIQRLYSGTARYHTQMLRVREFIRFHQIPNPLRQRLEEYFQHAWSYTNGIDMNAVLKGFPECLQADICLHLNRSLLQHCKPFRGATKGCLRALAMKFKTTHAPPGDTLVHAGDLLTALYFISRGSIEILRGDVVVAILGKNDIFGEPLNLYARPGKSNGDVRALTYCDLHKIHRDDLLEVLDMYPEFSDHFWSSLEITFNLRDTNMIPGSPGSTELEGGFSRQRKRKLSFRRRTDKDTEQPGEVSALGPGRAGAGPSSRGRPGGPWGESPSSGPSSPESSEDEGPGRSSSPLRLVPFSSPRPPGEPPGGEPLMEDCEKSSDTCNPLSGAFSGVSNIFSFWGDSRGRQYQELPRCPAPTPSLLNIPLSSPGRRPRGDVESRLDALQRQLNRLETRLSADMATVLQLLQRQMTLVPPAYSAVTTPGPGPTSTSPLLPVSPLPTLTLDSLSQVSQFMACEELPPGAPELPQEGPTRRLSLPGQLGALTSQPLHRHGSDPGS

| SMILES | hERG current change (%, negative = inhibition) at 10uM |
| --- | --- |
| CN1CCN(c2ccc([N+](=O)[O-])c3cccnc23)CC1 | -41.5% |
| O=C(CSc1nnc(NC(=O)C2CC2)s1)NCc1ccco1 | -4.21% |
| O=C(CCCc1c[nH]c2ccccc12)Nc1ncccc1O | 14.7% |
| Cc1cc(C)nc(-n2nc(C)cc2NC(=O)CN2CCCC2)n1 | -34.1% |
| O=C(c1cccn2c(=O)c3cc(Br)ccc3nc12)N1CCN(c2ccccn2)CC1 | -33.6% |
| COc1ccc(OC)c(N2C(=O)NC(=O)/C(=C/c3ccc([N+](=O)[O-])s3)C2=O)c1 | 12.9% |
| COc1ccc(S(=O)(=O)Cc2ccc(C(=O)N3CCOCC3)o2)cc1 | 1.23% |
| O=C(NCc1ccccc1)N1CCn2c(nc3ccccc32)C1 | 2.53% |
| COc1cccc(CN(CC(=O)NCc2ccco2)C(=O)CNS(=O)(=O)c2ccccc2)c1 | -53.1% |
| C/C=C(\C)C(=O)NCCN1C2=NC[C@H](Cc3ccc(O)cc3)N2C[C@H]1Cc1ccc(O)cc1 | 16.5% |
| COc1ccc(C2CC(=O)N(CCC[NH+](C)CCc3ccc(OC)c(OC)c3)C2)cc1.O=C([O-])C(=O)[O-] (stereo not shown) | -74.7% |
| Nc1cc(=O)[nH]c(=O)n1-c1cccc(F)c1 | 18.4% |
| CC(=O)c1ccc(N2CCN(C(=O)CCc3ccccc3)CC2)cc1 | -54.1% |
| COc1ccc(-c2[nH]ncc2CN2CCC(OCc3ccccn3)CC2)c(F)c1 | -31.1% |
| Cc1cc(C)cc(N/C(N)=N/c2nc(C)cc(C)n2)c1 | -50% |
| O=c1c(/C=N/O)c(Nc2ccccc2)nc2ccccn12 | -13.5% |
| COC(=O)[C@@H]1CCCN1Cc1c(C(=O)N2CCOCC2)nc2c(C)cccn12 | 24.1% |
| CC(CCc1ccccc1)NC(=O)c1ccc(-n2cncn2)c([N+](=O)[O-])c1 (stereo not shown) | -70.9% |
| Cc1ccc2c(CC(=O)Nc3ccc(N4CCN(C)CC4)cc3C)coc2c1 | -72.8% |
| CC(=O)c1ccc(N(CC(=O)NCCc2ccccc2)C(=O)c2csnn2)cc1 | -52.4% |
| CC[C@H]1OC(=O)[C@H](C)[C@@H](O[C@H]2C[C@@](C)(OC)[C@@H](O)[C@H](C)O2)[C@H](C)[C@@H](O[C@@H]2O[C@H](C)C[C@H](N(C)C)[C@H]2O)[C@](C)(O)C[C@@H](C)CN(C)[C@H](C)[C@@H](O)[C@]1(C)O | 1.55% |
| O=C(CSCc1ccco1)Nc1cc(C(F)(F)F)ccc1N1CCOCC1 | -49% |
| Cc1cc(C)cc(OCCNC(=O)CCc2ccccc2)c1 | 4.83% |

| SMILES | hERG current change (%, negative = inhibition) at 10uM |
| --- | --- |
| Cc1oncc1C(=O)Nc1cccc(C#N)c1 | 4.43% |
| CCc1nnc(NC(=O)CCN2C(=O)CCC2=O)s1 | -8.3% |
| COC(=O)c1ccc([C@H](NC(=O)c2ccco2)[C@]2(C)C[C@H]2C2CCCCC2)cc1 | 9.14% |
| CN1CCN(CC/C=C2\c3ccccc3Sc3ccc(S(=O)(=O)N(C)C)cc32)CC1 | -58% |
| O=C(NCc1ccco1)c1cccn2c(=O)c3c4c(sc3nc12)CCCC4 | 13.6% |
| CCN(CC)CCSc1nnc2c3cc(F)ccc3n(Cc3ccccc3)c2n1 | -77% |
| O=C(COC(=O)c1ccc2c(c1)OCCO2)NCCC1=CCCCC1 | -10.8% |
| CCCOc1ccc(C(=O)NNC(=S)NC(=O)c2cccs2)cc1 | 16.7% |
| CCOc1ccccc1NC(=O)COC(=O)CSc1ccc(Cl)cc1 | 21.2% |
| Cc1ccc(-n2c(SCC(=O)Nc3ccc4c(c3)OCO4)nnc2-c2ccoc2C)cc1 | -42.2% |
| Cc1cc(NC(=O)CSc2ccc3c(c2)OCCO3)no1 | -8.22% |
| COc1cccc(-c2nc(N3CCN(C)CC3)c3ccccc3n2)c1O | -30.8% |
| O=C(Cn1cccc1)N1CCN(C(c2ccccc2)c2ccccc2)CC1 | -3.68% |
| CN1CCN(c2ccccc2NC(=O)c2ccc(-c3ccccc3)cc2)CC1 | -31.6% |
| Cc1nn(C)c(C)c1S(=O)(=O)N(CC(=O)NCc1cccs1)c1ccc(C(C)C)cc1 | 9.79% |
| CN(C)S(=O)(=O)c1cc(NC(=O)CSc2cccc[n+]2[O-])ccc1Cl | 9.64% |
| CCOC(=O)c1sc2nc(CSc3ccccc3)nc(N3CCCN(C)CC3)c2c1C.O=C(O)C(=O)O | -70% |
| O=C(Nc1ccc(F)c(Cl)c1)C1CCCN(c2cnccn2)C1 (stereo not shown) | -24.9% |
| COc1ccc(NC(=O)CN(C)C(=O)c2cccc3ccccc23)cc1 | 3.09% |
| Cn1c(=O)[nH]c(=O)c2c1nc(Br)n2CCSc1nc2ccccc2o1 | -1.02% |
| O=[N+]([O-])c1ccccc1S(=O)(=O)N(CC(O)CN1CCCCC1)c1ccccc1 (stereo not shown) | -29.9% |
| CC1CN(C(=O)CSc2nnc(NC(=O)NC(C)(C)C)s2)CC(C)O1 (stereo not shown) | 19% |
| CCOc1ccc2nc(C)cc(Nc3cccc([N+](=O)[O-])c3)c2c1.Cl | -30.4% |
